Reference: PubChem BioAssay (Tox21)
Results filed as inconclusive are left out. The source made the active and inactive calls. Unless noted, the call rests on the fitted dose curve; in most records, active means well fitted curve in the direction sought with a large enough effect in the repeat runs; inconclusive means weak or mixed curves; inactive means flat fitted curve, though single readings scatter.

Key:
[1] = qHTS assay to test for compound auto fluorescence at 535 nm (green) in HEK293 cells (AID 720680)
[2] = qHTS assay to test for compound auto fluorescence at 460 nm (blue) in HEK293 cell free culture (AID 720681)
Method in brief: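 Blue fluorescence (Ex 405/Em 460 nm, triamterene-equivalent) was read immediately after pin transfer of compound or DMSO into medium (DMEM, 10% FBS) without cells.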

[3] = qHTS assay to test for compound auto fluorescence at 535 nm (green) in HEK293 cell free culture (AID 720682)
Method in brief: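 No cells present: wells hold DMEM supplemented with 10% FBS, into which compound or vehicle is pinned. Green emission is then recorded (485 nm excitation, 535 nm emission) and scaled to fluorescein.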

[4] = qHTS assay to test for compound auto fluorescence at 590 nm (red) in HEK293 cell free culture (AID 720683)
Method in brief: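 Red-channel autofluorescence of compounds in culture medium (DMEM, 10% FBS), no cells, measured at 540/590 nm. Rose Bengal sodium is the reference fluorophore for equivalence.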

[5] = qHTS assay to test for compound auto fluorescence at 590 nm (red) in HepG2 cell free culture (AID 720684)
Method in brief: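 Steps: dispense MEM/10% FBS medium, no cells; pin compound or DMSO vehicle; read red channel, Ex/Em 540/590 nm. Output given as Rose Bengal sodium equivalents.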

[6] = qHTS assay to test for compound auto fluorescence at 460 nm (blue) in HepG2 cell free culture (AID 720685)
Method in brief: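 Compound (23 nL) or DMSO pinned into cell-free MEM with 10% FBS; blue fluorescence read at 405/460 nm excitation/emission, expressed as auto-fluorescence equivalency to triamterene.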

[7] = qHTS assay to test for compound auto fluorescence at 535 nm (green) in HepG2 cell free culture (AID 720686)
[8] = qHTS assay to test for compound auto fluorescence at 460 nm (blue) in HepG2 cells (AID 720687)
Method in brief: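 Blue-channel autofluorescence (Ex/Em 405/460 nm, triamterene-equivalent) was measured after 1 hr compound exposure at 37 C, 5% CO2. Cells were HepG2, plated overnight at 37 C in MEM plus 10% FBS.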

[9] = target: Glucocorticoid receptor (Homo sapiens) (UniProt P04150); assay: qHTS assay to identify small molecule agonists of the glucocorticoid receptor (GR) signaling pathway (AID 720691; active means well fitted activation curve with a large enough effect in the signal ratio in the repeat runs, not every such curve was filed as active; the % refers to the signal ratio)
Method in brief: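 Fluorescence intensity from LiveBLAzer B/G FRET substrate (2 h, room temperature) reports beta-lactamase expression driven by the glucocorticoid response element in GR-bla HeLa cells after 18 h compound exposure at 37 C.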

[10] = target: Glucocorticoid receptor (Homo sapiens) (UniProt P04150); assay: qHTS assay to identify small molecule antagonists of the glucocorticoid receptor (GR) signaling pathway (AID 720692; active means well fitted inhibition curve with a large enough effect in the signal ratio in the repeat runs, not every such curve was filed as active; the % refers to the signal ratio)
Method in brief: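 HeLa GR-bla cells; cmpd + dex 5 nM final, 18 h 37 C; LiveBLAzer B/G FRET substrate 2 h RT; fluorescence intensity read. Antagonist mode, qHTS.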
On the % scale 0 is the no-effect control and ±100 the full control effect.

Glucocorticoid receptor (Homo sapiens), sequence (P04150 whole entry, looked up): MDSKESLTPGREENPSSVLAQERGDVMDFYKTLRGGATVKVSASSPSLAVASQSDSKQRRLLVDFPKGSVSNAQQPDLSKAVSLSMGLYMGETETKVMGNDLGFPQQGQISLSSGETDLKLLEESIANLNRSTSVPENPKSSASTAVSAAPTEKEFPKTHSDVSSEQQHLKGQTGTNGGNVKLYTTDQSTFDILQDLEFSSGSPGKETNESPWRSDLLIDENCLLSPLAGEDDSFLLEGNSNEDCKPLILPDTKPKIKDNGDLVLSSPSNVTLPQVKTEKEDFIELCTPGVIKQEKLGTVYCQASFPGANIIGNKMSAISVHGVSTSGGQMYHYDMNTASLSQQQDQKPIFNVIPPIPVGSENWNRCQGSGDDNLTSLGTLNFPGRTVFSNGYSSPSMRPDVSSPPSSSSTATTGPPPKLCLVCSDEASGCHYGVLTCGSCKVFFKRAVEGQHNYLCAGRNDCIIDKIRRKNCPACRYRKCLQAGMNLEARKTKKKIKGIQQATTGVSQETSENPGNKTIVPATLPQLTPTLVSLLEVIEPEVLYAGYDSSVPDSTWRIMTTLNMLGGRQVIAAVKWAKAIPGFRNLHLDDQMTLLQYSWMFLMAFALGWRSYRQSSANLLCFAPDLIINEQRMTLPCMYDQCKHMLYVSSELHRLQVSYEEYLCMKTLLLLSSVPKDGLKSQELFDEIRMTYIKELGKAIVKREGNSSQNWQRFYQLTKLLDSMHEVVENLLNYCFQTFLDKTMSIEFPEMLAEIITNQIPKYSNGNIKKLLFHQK

Cc1ccccc1C
inactive: outcome [1] | outcome [2] | outcome [3] | outcome [4] | outcome [5] | outcome [6] | outcome [7] | outcome [8] | Potency [9]

C=CC(C)(O)CC/C=C(\C)CC (centres undefined)
inactive: outcome [1] | outcome [2] | outcome [3] | outcome [4] | outcome [5] | outcome [6] | outcome [7] | outcome [8] | Potency [9] | outcome [10]

CN[C@@H]1[C@H](O)[C@H](NC)[C@H]2O[C@@]3(O)C(=O)C[C@@H](C)O[C@H]3O[C@@H]2[C@H]1O
inactive: fluorescence, % of fluorescein [1] 0.0714% [at 18.6 µM] | fluorescence, % of fluorescent control [2] 0.0087% [at 18.6 µM] | activity change [3] 0.0093% [at 18.6 µM] | fluorescence, % of fluorescent control [4] 0.386% [at 18.6 µM] | fluorescence, % of Rose Bengal [5] 0.555% [at 18.6 µM] | fluorescence, % of fluorescent control [6] 0.0605% [at 18.6 µM] | fluorescence, % of fluorescein control [7] 0.0131% [at 18.6 µM] | fluorescence, % of fluorescent control [8] 0.0309% [at 18.6 µM] | Potency [9] | outcome [10]

CCc1nccnc1C
inactive: outcome [1] | outcome [2] | outcome [3] | outcome [4] | outcome [5] | outcome [6] | outcome [7] | outcome [8] | Potency [9] | outcome [10]

CCCCOC(=O)C(C)OC(=O)CCC (centres undefined)
inactive: outcome [1] | outcome [2] | outcome [3] | outcome [4] | outcome [5] | outcome [6] | outcome [7] | outcome [8] | Potency [9] | outcome [10]

CCCCCCCCCCCCCC(=O)OC
inactive: outcome [1] | outcome [2] | outcome [3] | outcome [4] | outcome [5] | outcome [6] | outcome [7] | outcome [8] | Potency [9] | outcome [10]

CCN(CCC#N)c1ccccc1
inactive: outcome [1] | outcome [2] | outcome [3] | outcome [4] | outcome [5] | outcome [6] | outcome [7] | outcome [8] | Potency [9] | outcome [10]

NC(Cc1c[nH]c2ccccc12)C(=O)O (centres undefined)
inactive: outcome [1] | outcome [2] | outcome [3] | outcome [4] | outcome [5] | outcome [6] | outcome [7] | outcome [8] | Potency [9] | outcome [10]

CCOC(=O)CC#N
inactive: outcome [1] | outcome [2] | outcome [3] | outcome [4] | outcome [5] | outcome [6] | outcome [7] | outcome [8] | Potency [9] | outcome [10]

CC(=O)c1ccc2c(c1)CCCC2
inactive: outcome [1] | outcome [2] | outcome [3] | outcome [4] | outcome [5] | outcome [6] | outcome [7] | outcome [8] | Potency [9] | outcome [10]

CCOC(=O)OCC/C(SC(=O)OCC)=C(\C)N(C=O)Cc1cnc(C)nc1N
inactive: outcome [1] | outcome [2] | outcome [3] | outcome [4] | outcome [5] | outcome [6] | outcome [7] | outcome [8] | Potency [9] | outcome [10]

CCC(=O)c1ccc(O)cc1
inactive: outcome [1] | outcome [2] | outcome [3] | outcome [4] | outcome [5] | outcome [6] | outcome [7] | outcome [8] | Potency [9] | outcome [10]

Cc1ccccc1N1CCN(CCc2nnc3n2CCCC3)CC1
inactive: outcome [1] | outcome [2] | outcome [3] | outcome [4] | outcome [5] | outcome [6] | outcome [7] | outcome [8] | Potency [9] | outcome [10]

CN=C(NC#N)NCCSCc1csc(N=C(N)N)n1
inactive: outcome [1] | outcome [2] | outcome [3] | outcome [4] | outcome [5] | outcome [6] | outcome [7] | outcome [8] | Potency [9] | outcome [10]

NC(=O)NNC(N)=O
inactive: outcome [1] | outcome [2] | outcome [3] | outcome [4] | outcome [5] | outcome [6] | outcome [7] | outcome [8] | Potency [9] | outcome [10]

C[N+](C)(C)CC(O)CCl (centres undefined)
inactive: outcome [1] | outcome [2] | outcome [3] | outcome [4] | outcome [5] | outcome [6] | outcome [7] | outcome [8] | Potency [9] | outcome [10]
